Experiment [1] has as its target Cellular tumor antigen p53 (Homo sapiens) (UniProt P04637). In words: Primary qHTS for small molecule compounds that upregulate eGFP-tagged delta133p53alpha (in N-terminal) cells. (AID 2060322). Further: nearly all actives have a fitted effect of over 75% in size. Further: potency means the concentration at half of the fitted maximal effect.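 On activation: series mostly up to about 56 µM; 0% = DMSO vehicle and 100% = reference activator.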 The note with it: NCI-H358 eGFP-delta133p53alpha fluorescence, 24 h; activation: active compounds read high. Put shortly: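 NCI-H358 cells pre-induced 24 h with 10 ng/ml doxycycline to express N-terminal eGFP-delta133p53alpha, then dosed 24 h at 37C without doxycycline; fixed, Hoechst-stained, GFP intensity by laser scanning cytometry, normalized to DMSO (0%) and 57.5 uM 5-azacytidine (100%).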
For orientation: qHTS replaces the single test concentration by a dilution series.

Experiment [2] can be described thus: qHTS for Inhibitors of the Aldehyde Dehydrogenase Family (ALDH1A2, ALDH1A3, ALDH2, ALDH3A1) (AID 2061307). Further: nearly all actives have a fitted effect of over 50% in size. On Potency: test system not described further here; potency means the concentration at half of the fitted maximal effect. On activity change, negative = inhibition: on the % scale 0 is the no-effect control and ±100 the full control effect.
For experiment [3], the target named is Aldehyde dehydrogenase, mitochondrial (Homo sapiens) (UniProt P05091). In words: qHTS for Inhibitors of the Aldehyde Dehydrogenase Family (ALDH2) Primary screen (AID 2061308).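 Further: plate controls were vehicle for no effect and reference inhibitor for full effect; nearly all actives have a fitted effect of over 55% in size.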
Experiment [4] concerns the target Retinaldehyde dehydrogenase 3 (Homo sapiens) (UniProt P47895). The experiment is described as follows: qHTS for Inhibitors of the Aldehyde Dehydrogenase Family (ALDH1A3) Validation screen (AID 2061312). Further: nearly all actives have a fitted effect of over 45% in size. Further: potency means the concentration at half of the fitted maximal effect. On activity change, negative = inhibition: on the % scale 0 is the no-effect control and ±100 the full control effect.
For experiment [5] the target is unchanged. In words: qHTS for Inhibitors of the Aldehyde Dehydrogenase Family (ALDH1A3) Primary screen (AID 2061315). Further: potency means the concentration at half of the fitted maximal effect.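 On activity change, negative = inhibition: plate controls were DMSO vehicle for no effect and reference inhibitor for full effect.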
Experiment [6] shares this target. The experiment is described as follows: qHTS for Inhibitors of the Aldehyde Dehydrogenase Family (ALDH1A3) Confirmatory screens (AID 2061311). Further: nearly all actives have a fitted effect of over 60% in size. Further: potency means the concentration at half of the fitted maximal effect. On activity change, negative = inhibition: on the % scale 0 is the no-effect control and ±100 the full control effect.
The target in experiment [7] is Retinal dehydrogenase 2 (Homo sapiens) (UniProt O94788). In words: qHTS for Inhibitors of the Aldehyde Dehydrogenase Family (ALDH1A2) Confirmation screens (AID 2061314). Further: nearly all actives have a fitted effect of over 65% in size. Further: potency means the concentration at half of the fitted maximal effect.
Experiment [8] in a line: BET inhibitor-based combinations targeting novel dependencies in MECOM-rearranged (r) AML: SET-2 cell line (AID 2202231). Further: nearly all actives have a fitted effect of over 35% in size. Further: potency means the concentration at half of the fitted maximal effect.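 On viability: plate controls were DMSO treated cells for no effect and wells without cells for full effect.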 The note with it: SET-2 AML cells viability, CellTiter-Glo luminescence, 48 h; viability: active compounds read low, concentration not given here. Summed up: (§1)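 Here, 11-point titrations of each agent were applied to 500 seeded cells and incubated 48 hr; CellTiter-Glo signal, scaled against DMSO and empty wells, was integrated as AUC, then Z-scored within the individual line.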
In general terms: Cellular ATP, detected with luciferase, serves as a proxy for viable cell number.

The nature of experiment [9]: BET inhibitor-based combinations targeting novel dependencies in MECOM-rearranged (r) AML: MV-4-11 cell line (AID 2202233). Further: nearly all actives have a fitted effect of over 45% in size. Further: potency means the concentration at half of the fitted maximal effect. Summed up:
(§2)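 Normalized to DMSO and empty-well controls, the luminescence data from CellTiter-Glo after 48 hr drug exposure were fitted across 11 concentrations. Reported metrics are area under the dose-response curve and its Z-transformed form.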

Experiment [10] is described as follows: BET inhibitor-based combinations targeting novel dependencies in MECOM-rearranged (r) AML: HNT-34 cell line (AID 2202234). Further: nearly all actives have a fitted effect of over 35% in size. Further: potency means the concentration at half of the fitted maximal effect. Summed up:
as §2

Experiment [11] in a line: BET inhibitor-based combinations targeting novel dependencies in MECOM-rearranged (r) AML: AML-191 cell line (AID 2202236; further: nearly all actives have a fitted effect of over 35% in size; further: potency means the concentration at half of the fitted maximal effect). Put shortly:
as §1

A short description of experiment [12]: BET inhibitor-based combinations targeting novel dependencies in MECOM-rearranged (r) AML: AML-194 cell line (AID 2202237; further: nearly all actives have a fitted effect of over 40% in size; further: potency means the concentration at half of the fitted maximal effect). Put shortly: as §1
For experiment [13], the target named is Aldehyde dehydrogenase 1A1 (Homo sapiens) (UniProt P00352). In words: qHTS for Inhibitors of the Aldehyde Dehydrogenase Family (ALDH1A1) Confirmatory screens (AID 2061316). Further: nearly all actives have a fitted effect of over 65% in size. Further: potency means the concentration at half of the fitted maximal effect. On activity change, negative = inhibition: on the % scale 0 is the no-effect control and ±100 the full control effect.
Experiment [14] in a line: BET inhibitor-based combinations targeting novel dependencies in MECOM-rearranged (r) AML: OCI-AML3 cell line (AID 2202232). Further: potency means the concentration at half of the fitted maximal effect; nearly all actives have a fitted effect of over 35% in size. The note with it: Potency: OCI-AML3 viability. Summed up:
as §1

A short description of experiment [15]: BET inhibitor-based combinations targeting novel dependencies in MECOM-rearranged (r) AML: UCSD-AML1 cell line (AID 2202235). Further: nearly all actives have a fitted effect of over 40% in size. Further: potency means the concentration at half of the fitted maximal effect. Summed up:
as §2

Each structure is given as a SMILES string. Several values for one entry are separate records, joined by “and”; a condition that tells them apart may be missing. Equal values may be shown once. Inconclusive results are not listed. Values without a mark were called inactive. Activity calls are given as the source filed them. The call rests on the fitted dose curve; in most records, active means well fitted curve in the direction sought with a large enough effect; inconclusive means small, poorly fitted or top-dose-only effect, or another doubt; inactive means no such curve, though single readings can be large; an effect the other way counts as inactive or inconclusive.

Chain of Cellular tumor antigen p53 (Homo sapiens) (P04637 whole entry, looked up): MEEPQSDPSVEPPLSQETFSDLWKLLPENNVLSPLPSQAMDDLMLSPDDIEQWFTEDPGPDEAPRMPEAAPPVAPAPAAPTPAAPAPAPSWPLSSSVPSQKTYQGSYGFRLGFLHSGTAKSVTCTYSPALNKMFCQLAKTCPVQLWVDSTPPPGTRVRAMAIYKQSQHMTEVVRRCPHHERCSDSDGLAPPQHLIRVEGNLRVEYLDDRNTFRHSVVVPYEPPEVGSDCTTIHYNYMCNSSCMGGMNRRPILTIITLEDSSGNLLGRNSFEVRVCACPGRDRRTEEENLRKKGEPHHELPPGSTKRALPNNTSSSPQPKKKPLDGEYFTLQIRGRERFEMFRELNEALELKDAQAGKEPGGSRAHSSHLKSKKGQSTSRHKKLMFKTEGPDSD

As for `Cc1cc(Nc2ccc(NC(=O)c3ccc(Nc4ccnc5ccccc45)cc3)cc2)nc(N)n1`, in experiment [1], the Potency was 10.9 µM (active). Further, the Potency entry in experiment [2], in experiment [3], in experiment [4] and in experiment [5] was “inactive” each time.
Turning to `COc1ccc(CNC(=O)Nc2ncc([N+](=O)[O-])s2)cc1`, the Potency is 33.8 µM (active) in [1]; 3.16 µM (active) in experiment [2]; 14.2 µM (active) in experiment [6]; 12.7 µM (active) in [7]; 26.3 µM (active) in experiment [8]; 18.6 µM (active) in [9]. The Potency in experiment [10] was 20.9 µM (active); in experiment [11] it was 23.5 µM (active); in [12], 26.3 µM (active). Moreover, the Potency result in [3] and in experiment [5] was “inactive” in each case.
Turning to `S=C(NCc1ccc2c(c1)OCO2)N1CCN(c2ncnc3c2oc2ccccc23)CC1`, the activation in [1] is 8.81% and -14.3%. Besides, the Potency is 1.58 µM (active) in [2], 11.3 µM (active) in experiment [7], 2.95 µM (active) in [14] and 16.6 µM (active) in experiment [9]. Moreover, the Potency entry in experiment [3], in experiment [4], in experiment [5], in experiment [13] and in experiment [15] was “inactive” throughout.
For `COc1cc(C[C@H]2C(=O)OC[C@@H]2Cc2ccc(OC)c(OC)c2)ccc1O`, in [1], the activation is 19.6%. For the same compound, the Potency in experiment [2] was 0.251 µM (active). The Potency result in [3] and in experiment [5] was “inactive” throughout.
Consider `CC[C@@H](Nc1c(Nc2cccc(C(=O)N(C)C)c2O)c(=O)c1=O)c1cc(C(C)C)co1`, for which, in experiment [1], the activation is -2.39%. For the same compound, the Potency in experiment [2] was 5.62 µM (active) and 7.08 µM (active). Further, the Potency entry in experiment [3], in experiment [4], in [7] and in experiment [13] was “inactive” each time.
With `COc1ccc2c(c1)O[C@H](O[C@@H]1O[C@H](CO)[C@@H](O)[C@H](O)[C@H]1O)C(=O)N2`, in experiment [1], the activation was -12.5%. Moreover, the Potency entry in experiment [2] and in experiment [3] was “inactive” each time. For the same compound, the values for the Potency in experiment [6] and in experiment [5] were 13.9 µM (active) and 6.31 µM (active), respectively.
Turning to `C=CC(C)(O)CC/C=C(\C)C1CC=C(C)C(=O)O1` (centres undefined), the activation in experiment [1] was -9.82%. For the same compound, the Potency result in experiment [2] and in [3] was “inactive” each time. Moreover, the values for the Potency in experiment [6] and in experiment [5] were 22.5 µM (active) and 14.1 µM (active), respectively.
For `O=C(O)c1cc(-c2c(-c3ccccc3)nn3ccccc23)n[nH]c1=O`, the activation in experiment [1] is -0.333%. The Potency result in [2], in experiment [3] and in experiment [5] was “inactive” each time.
Turning to `O=C(C1OC1/C=C/c1ccc2c(c1)OCO2)N1CCCCC1` (centres undefined), the activation in experiment [1] was -6.11%. Moreover, the Potency result in experiment [2], in experiment [3] and in [7] was “inactive” each time.
Turning to `Cc1cc(N2CCOCC2)cc2[nH]c(-c3c(NC[C@@H](O)c4cccc(Cl)c4)cc[nH]c3=O)nc12`, the Potency in experiment [1] was 21.7 µM (active) and 23.9 µM (active); in experiment [10] it was 7.42 µM (active); in experiment [15], 0.296 µM (active); in experiment [11] it was 0.59 µM (active). Further, the Potency result in [2], in experiment [3], in experiment [4] and in experiment [5] was “inactive” each time.
As to `OCC1OC(Oc2cc(O)cc(/C=C/c3ccc(OC4OC(CO)C(O)C(O)C4O)cc3O)c2)C(O)C(O)C1O` (centres undefined), the activation in [1] is -9.16%. The Potency was 10 µM (active) in [2] and 4.47 µM (active) in experiment [5]. Further, the Potency entry in [3] was “inactive”.
Regarding `COc1c2c(c(C)c3c1C(=O)OC3)OC1(C)CC(O)C34OC(OC)(CC(O)C3(C)C1C2)OC4(C)C` (centres undefined), the activation in experiment [1] was -9.92%. Further, the Potency entry in [2], in [3] and in experiment [5] was “inactive” throughout.
As to `O=C(O)c1cc(C(F)(F)F)ccc1N1CC[C@H](OCc2ccccn2)C1`, the activation in [1] is -17%. In addition, the Potency result in experiment [2], in experiment [3], in experiment [6], in experiment [5] and in experiment [13] was “inactive” throughout.
For the compound `Cc1onc(-c2ccccc2)c1C(=O)N[C@@H]1C(=O)N2[C@@H]1SC(C)(C)[C@@H]2C(=O)O`, in experiment [1], the activation was -0.333% and 17%. Besides, the Potency entry in experiment [2], in experiment [3] and in experiment [5] was “inactive” in each case.
On to `CO[C@]1(NC(=O)CSC(F)F)C(=O)N2C(C(=O)O)=C(CSc3nnnn3CCO)CO[C@H]21`, for which the activation in [1] was -7.53%. In addition, the Potency result in experiment [2], in experiment [6], in experiment [7] and in [5] was “inactive” throughout. In addition, the Potency in experiment [13] is 14.2 µM (active).
For `CC1=CCC2C(C)(CO)CCCC2(CO)C1CO` (centres undefined), the activation in experiment [1] is -19.8%. Moreover, the Potency entry in experiment [2], in [3] and in experiment [5] was “inactive” each time.
For `O=C(O)c1ccccc1C(=O)Nc1ccc(-c2ccccc2)cc1`, the activation in experiment [1] is -8.49% and 5.67%. The Potency result in [2], in [3], in experiment [5], in experiment [9], in experiment [10] and in experiment [15] was “inactive” throughout. Besides, the Potency result in experiment [11] and in experiment [12] was “inactive” throughout. For the same compound, the activity change, negative = inhibition in experiment [6] is -21.1% [at 0.0073 µM]. The Potency in [7] was 10.1 µM (active). For the same compound, in experiment [8], the viability was 116%.
Regarding `Cc1c(Cc2ccc3ccccc3n2)c2cc(F)ccc2n1CC(=O)O`, in experiment [1], the activation is -10%. Further, the Potency in experiment [2] is 3.18 µM (active). The Potency result in experiment [3] and in experiment [5] was “inactive” in each case.
For the compound `CC(=O)N[C@@H](CC(=O)O)C(=O)N[C@@H](CCC(=O)O)C(=O)N[C@H](C(=O)N[C@@H](CC(=O)O)C(=O)Nc1ccc2c(C)cc(=O)oc2c1)C(C)C`, the Potency in experiment [1] was 13.5 µM (active). Moreover, the Potency entry in [2], in [3] and in experiment [5] was “inactive” each time.
For `COc1c(C(C)C)c(O)c(O)c2c1C(OC)[C@H]1OC(=O)[C@@]23CCCC(C)(C)[C@H]13` (some centres undefined), the activation in [1] was -1.79%. Also, the Potency entry in experiment [2] is “inactive”. Also, the Potency is 6.97 µM (active) in [6], 15.6 µM (active) in experiment [7] and 2.82 µM (active) in experiment [5].
As for `CC(C)c1ccc2c(c1)CCC1[C@](C)(C(=O)O)CCC[C@]21C` (some centres undefined), in experiment [6], the Potency entry was “inactive”.
The same measure, in the same setting: for `CC[n+]1c(/C=C/C=C2/N(C)c3ccccc3C2(C)C)sc2ccccc21` the value was 12.7 µM (active).
Consider `CCOC(=O)N1CCC(CN(Cc2ccc(Cl)cc2)Cc2ccc([N+](=O)[O-])s2)C1` (centres undefined), for which the Potency in [4] is 10 µM (active).
Same read-out and setting: for `COc1cc2c(cc1NS(=O)(=O)c1ccc(Br)cc1C)n(C)c(=O)n2C` the value was 31.6 µM (active).

The term viability denotes a read-out of living cells in per cent, often relative to untreated cells.

Source of the values: PubChem BioAssay (NCATS).
